A short description of experiment [1]: antimalarial activity against Dd2 strain (AID 2302;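 active = growth inhibition above 50% at the single 2 µM test dose, taken to imply half-maximal potency below 2 µM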;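 also: 0% = DMSO untreated growth and 100% = chloroquine plus artemisinin killed control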). Conditions: P. falciparum Dd2 in RBCs, LDH growth readout, 72 h; at 2 µM; stronger effect = higher value.
Experiment [2] in a line: HepG2 cytotoxicity, primary screen, cytotoxicity control for P. falciparum antimalarial project, cell-based, ATP luminescence (AID 2303;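 active = inhibition above 50%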;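 also: 0% = DMSO wells and 100% = digitonin-killed cells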). The following applies: HepG2 viability, 24-48 h, at 10 µM, stronger effect = higher value.
Experiment [3] has as its target L-lactate dehydrogenase (Plasmodium falciparum (isolate CDC / Honduras)) (UniProt Q27743). In words: PfLDH activity inhibition – cell lysate, 3D7 strain, counter-screen for P. falciparum growth inhibition project (AID 2304).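 Also: 0% = vehicle and 100% = reference inhibitor.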 Conditions: P. falciparum 3D7 crude extract, LDH APAD/NBT absorbance; at 2 µM; stronger effect = higher value. (A counterscreen serves to expose hits that act by an unwanted route or on another target.)

A short description of experiment [4]: inhibition of 3D7 malaria parasite growth – strain 3D7 (AID 2306).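 Also: 0% = DMSO wells and 100% = chloroquine plus artemisinin control wells.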 The following applies: P. falciparum 3D7 erythrocytic growth, LDH absorbance, 72 h; at 2 µM; stronger effect = higher value.
The target of experiment [5] is Calcium-dependent protein kinase 1 (Plasmodium falciparum (isolate 3D7)) (UniProt P62344). In words: PfCDPK1 kinase inhibitors, biochemical, TCAMS library (AID 1159585; cut-off not given, nearly all actives have IC50 up to about 0.98 µM;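 also: inhibitors leave more ATP so luminescence rises with inhibition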). Conditions: recombinant PfCDPK1, Kinase-Glo ATP depletion luminescence. Background: Kinase-Glo reads ATP consumption through a luciferase reaction.
Calcium-dependent protein kinase 1 (Plasmodium falciparum (isolate 3D7)), sequence (P62344 whole entry, looked up): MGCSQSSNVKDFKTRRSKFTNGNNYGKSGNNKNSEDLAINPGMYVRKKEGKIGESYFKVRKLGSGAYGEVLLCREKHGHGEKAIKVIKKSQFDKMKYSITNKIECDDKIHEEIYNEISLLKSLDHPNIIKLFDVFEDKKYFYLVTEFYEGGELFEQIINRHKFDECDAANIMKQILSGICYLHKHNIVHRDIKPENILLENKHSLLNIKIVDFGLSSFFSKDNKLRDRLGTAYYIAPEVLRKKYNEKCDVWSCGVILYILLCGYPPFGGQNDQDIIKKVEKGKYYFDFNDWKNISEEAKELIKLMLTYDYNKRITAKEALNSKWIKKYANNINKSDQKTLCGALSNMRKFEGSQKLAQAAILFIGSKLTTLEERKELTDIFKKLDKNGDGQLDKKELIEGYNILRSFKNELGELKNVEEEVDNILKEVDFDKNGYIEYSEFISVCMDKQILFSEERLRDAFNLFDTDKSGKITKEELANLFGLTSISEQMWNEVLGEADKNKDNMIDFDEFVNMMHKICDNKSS
The target of experiment [6] is Plasmodium falciparum protein kinase 6 (PK6, PF3D7_1337100) (UniProt Q8IDW1). In words: PfPK6 kinase inhibitors, biochemical, TCAMS library (AID 1159586). The following applies: recombinant PfPK6, Kinase-Glo ATP depletion luminescence.
Plasmodium falciparum protein kinase 6 (PK6, PF3D7_1337100), sequence (Q8IDW1 1-305): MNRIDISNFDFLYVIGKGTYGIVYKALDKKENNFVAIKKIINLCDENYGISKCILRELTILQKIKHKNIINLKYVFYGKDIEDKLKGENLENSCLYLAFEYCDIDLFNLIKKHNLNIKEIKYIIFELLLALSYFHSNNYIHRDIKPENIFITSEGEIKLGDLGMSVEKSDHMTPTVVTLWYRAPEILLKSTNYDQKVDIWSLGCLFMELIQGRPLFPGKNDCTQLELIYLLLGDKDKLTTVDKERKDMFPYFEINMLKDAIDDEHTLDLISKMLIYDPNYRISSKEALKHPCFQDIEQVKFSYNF
Experiment [7] addresses Protein kinase 7 (PK7), Plasmodium falciparum 3D7 (PF3D7_0213400) (UniProt Q7YTF7). Description: inhibition of Plasmodium PK7 catalytic activity – biochemical, TCAMS antimalarial set, Kinase-Glo luminescence (AID 1159587). The following applies: recombinant PfPK7, Kinase-Glo ATP depletion luminescence.
Experiment [8] has as its target Calcium-dependent protein kinase 4 (Plasmodium falciparum (isolate 3D7)) (UniProt Q8IBS5). Description: PfCDPK4 kinase inhibitors, biochemical, TCAMS library (AID 1159588; cut-off not given, nearly all actives have IC50 up to about 0.91 µM). The following applies: recombinant PfCDPK4, Kinase-Glo ATP depletion luminescence.

Molecules are shown by their SMILES. Values without a mark were called inactive. For some assays here: Results with a measured potency or affinity are listed apart. Activity calls are given as the source filed them. Unless noted, no rule for the calls is given here.

The inhibition is the relative decrease from the control value, in per cent.

L-lactate dehydrogenase (Plasmodium falciparum (isolate CDC / Honduras)), sequence (Q27743 whole entry, looked up): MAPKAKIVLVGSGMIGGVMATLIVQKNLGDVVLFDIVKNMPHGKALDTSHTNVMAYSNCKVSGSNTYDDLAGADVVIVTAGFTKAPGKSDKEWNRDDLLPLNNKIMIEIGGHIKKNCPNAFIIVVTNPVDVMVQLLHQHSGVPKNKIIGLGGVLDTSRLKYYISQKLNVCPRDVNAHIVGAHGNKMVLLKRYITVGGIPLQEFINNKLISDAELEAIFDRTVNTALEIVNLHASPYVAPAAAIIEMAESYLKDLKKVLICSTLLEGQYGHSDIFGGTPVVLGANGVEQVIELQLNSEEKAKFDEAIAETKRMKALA
Calcium-dependent protein kinase 4 (Plasmodium falciparum (isolate 3D7)), sequence (Q8IBS5 whole entry, looked up): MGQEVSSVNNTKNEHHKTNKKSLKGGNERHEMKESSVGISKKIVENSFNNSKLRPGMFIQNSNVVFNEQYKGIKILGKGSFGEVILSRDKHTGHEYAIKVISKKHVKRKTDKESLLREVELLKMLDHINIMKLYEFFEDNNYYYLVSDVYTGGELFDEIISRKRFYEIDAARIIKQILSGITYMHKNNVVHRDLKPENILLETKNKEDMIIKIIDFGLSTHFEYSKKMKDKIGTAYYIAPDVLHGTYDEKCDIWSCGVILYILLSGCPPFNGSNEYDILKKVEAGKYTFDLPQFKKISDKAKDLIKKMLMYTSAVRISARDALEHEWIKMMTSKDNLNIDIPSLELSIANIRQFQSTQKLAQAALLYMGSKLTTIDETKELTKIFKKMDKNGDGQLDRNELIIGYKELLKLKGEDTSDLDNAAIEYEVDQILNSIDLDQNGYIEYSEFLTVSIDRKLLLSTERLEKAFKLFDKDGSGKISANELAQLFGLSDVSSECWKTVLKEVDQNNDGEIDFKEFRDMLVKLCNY
Protein kinase 7 (PK7), Plasmodium falciparum 3D7 (PF3D7_0213400), sequence (Q7YTF7 1-343): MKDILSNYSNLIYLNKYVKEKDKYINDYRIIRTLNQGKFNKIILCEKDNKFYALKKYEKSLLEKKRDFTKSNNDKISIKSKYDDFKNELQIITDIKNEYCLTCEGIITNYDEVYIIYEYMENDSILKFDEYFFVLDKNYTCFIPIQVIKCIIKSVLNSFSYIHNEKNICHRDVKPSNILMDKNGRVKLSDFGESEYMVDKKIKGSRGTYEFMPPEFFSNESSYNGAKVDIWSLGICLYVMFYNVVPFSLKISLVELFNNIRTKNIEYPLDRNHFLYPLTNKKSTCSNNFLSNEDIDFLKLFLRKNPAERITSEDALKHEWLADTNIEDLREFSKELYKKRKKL

In the case of `CCNc1nc(OCC(F)(F)F)nc(N(c2ccccc2)c2ccccc2)n1`, the growth inhibition in experiment [1] was 83% (active); in experiment [4], 100% (active). Besides, the inhibition in experiment [2] is 5%; in experiment [3], 1%. For the same compound, the result in experiment [5], in experiment [6], in experiment [7] and in experiment [8] was inactive.
Consider `CC(=O)Nc1ccc(C(=O)NC2CCN(c3ccnc4cc(Cl)ccc34)CC2)cc1`, for which the growth inhibition in experiment [1] is 99% (active); in experiment [4], 101% (active). For the same compound, the values for the inhibition in experiment [2] and in experiment [3] were 5% and -4%, respectively. Further, the result in experiment [5], in experiment [6], in experiment [7] and in experiment [8] was inactive.
In the case of `Cn1cnc(CCNC(=O)c2ccc(-c3cccc(-c4nc5ccccc5[nH]4)c3)cc2)c1`, the growth inhibition in experiment [1] is 14%; in experiment [4] it was 93% (active). Further, the inhibition in experiment [2] was 1%; in experiment [3], 2%. The result in experiment [5], in experiment [6], in experiment [7] and in experiment [8] was inactive.
Take `NC(N)=NN=CC(=O)Nc1cc([N+](=O)[O-])cc([N+](=O)[O-])c1`: the growth inhibition in experiment [1] is -2%; in experiment [4], 100% (active). Besides, the inhibition in experiment [2] was -5%; in experiment [3], -4%. Moreover, the result in experiment [5], in experiment [6], in experiment [7] and in experiment [8] was inactive.
In the case of `COc1cc(-c2ccc3c(-c4ccc(C(=O)N5CCN(C)CC5)cc4)[nH]nc3n2)cc(OC)c1OC`, the growth inhibition was 54% (active) in experiment [1] and 91% (active) in experiment [4]. The results for the inhibition in experiment [2] and in experiment [3] were 27% and 4%, respectively. The outcome in experiment [5], in experiment [6], in experiment [7] and in experiment [8] was inactive.
On to `c1csc(-c2nc(N3CCCCC3)ncc2-c2ccsc2)n1`, for which the growth inhibition is 72% (active) in experiment [1] and 89% (active) in experiment [4]. Also, the inhibition in experiment [2] is -5%; in experiment [3] it was -3%. The outcome in experiment [5], in experiment [6], in experiment [7] and in experiment [8] was inactive.
For `Cc1cc(O)c(CN2CCN(Cc3cccs3)CC2)cc1C(C)C`, the growth inhibition in experiment [1] was 97% (active); in experiment [4], 98% (active). Further, the values for the inhibition in experiment [2] and in experiment [3] were 7% and -2%, respectively. Moreover, the outcome in experiment [5], in experiment [6], in experiment [7] and in experiment [8] was inactive.
In the case of `CC(C)NCc1ccc(-c2cccc(NC(=O)c3ccc(Cl)cc3)c2)cc1`, the values for the growth inhibition in experiment [1] and in experiment [4] were 82% (active) and 100% (active), respectively. Further, the inhibition was 20% in experiment [2] and -7% in experiment [3]. The outcome in experiment [5], in experiment [6], in experiment [7] and in experiment [8] was inactive.
As to `Cc1nc(N/C=C/c2ccc(O)cc2)cc(N2CCCC2)n1`, the growth inhibition in experiment [1] is 54% (active); in experiment [4], 93% (active). Besides, the figures for the inhibition in experiment [2] and in experiment [3] were -11% and -2%, respectively. Moreover, the outcome in experiment [5], in experiment [6], in experiment [7] and in experiment [8] was inactive.
With `c1ccc(-c2ccc(-c3nc4ccccc4[nH]3)cc2)cc1`, the results for the growth inhibition in experiment [1] and in experiment [4] were 83% (active) and 93% (active), respectively. Also, the inhibition was 10% in experiment [2] and -5% in experiment [3]. Also, the result in experiment [5], in experiment [6], in experiment [7] and in experiment [8] was inactive.
`CN(C)CCCNc1ncnc2c1[nH]c1ccc(Br)cc12`: the growth inhibition was 19% in experiment [1] and 100% (active) in experiment [4]. The inhibition in experiment [2] and in experiment [3] was 3% throughout. The result in experiment [5], in experiment [6], in experiment [7] and in experiment [8] was inactive.
Consider `FC(F)(F)c1ccc2nc(-c3ccc(-c4ccc(CN5CCN(c6ccncc6)CC5)cc4)cc3)[nH]c2c1`, for which the figures for the growth inhibition in experiment [1] and in experiment [4] were 99% (active) and 101% (active), respectively. For the same compound, the values for the inhibition in experiment [2] and in experiment [3] were 91% (active) and 6%, respectively. Also, the outcome in experiment [5], in experiment [6], in experiment [7] and in experiment [8] was inactive.
With `CC(C)(C)C(=O)N1CCN(c2ccc([N+](=O)[O-])c(NC3CC3)c2)CC1`, the growth inhibition in experiment [1] is 97% (active); in experiment [4], 95% (active). Moreover, the inhibition in experiment [2] is 8%; in experiment [3] it was 3%. For the same compound, the outcome in experiment [5], in experiment [6], in experiment [7] and in experiment [8] was inactive.
Turning to `O=C(NCc1ccccc1)C1Cc2c([nH]c3ccc(Br)cc23)C2(CCN(Cc3ccccc3)CC2)N1` (configuration not stated), the growth inhibition in experiment [1] was 70% (active); in experiment [4] it was 98% (active). The inhibition in experiment [2] was 15%; in experiment [3], 1%. In addition, the result in experiment [5], in experiment [6], in experiment [7] and in experiment [8] was inactive.
Take `CCOc1cc(Br)c(C(C)NC(=O)c2ccccc2)cc1OCC` (configuration not stated): the growth inhibition in experiment [1] was 10%; in experiment [4] it was 92% (active). Also, the inhibition in experiment [2] was -2%; in experiment [3], 5%. Also, the result in experiment [5], in experiment [6], in experiment [7] and in experiment [8] was inactive.
Take `CN(C)c1ccc(-c2ccc(C(=O)NC3CCN(Cc4ccc(C(C)(C)C)cc4)CC3)s2)cc1`: the growth inhibition was 59% (active) in experiment [1] and 95% (active) in experiment [4]. In addition, the inhibition in experiment [2] is 35%; in experiment [3], -4%. For the same compound, the outcome in experiment [5], in experiment [6], in experiment [7] and in experiment [8] was inactive.
`COc1cccc(CNC(=O)c2cccc(-c3ccc(CN4CCC(N5CCCC5)CC4)cc3)n2)c1`: the growth inhibition in experiment [1] was 76% (active); in experiment [4], 101% (active). Also, the inhibition is 16% in experiment [2] and 1% in experiment [3]. The outcome in experiment [5], in experiment [6], in experiment [7] and in experiment [8] was inactive.
Regarding `CCCCN(CCCC)C(=NCCCCCCN=C(NC(N)=NCc1ccc(Cl)c(Cl)c1)N(CCCC)CCCC)NC(N)=NCc1ccc(Cl)c(Cl)c1`, the figures for the growth inhibition in experiment [1] and in experiment [4] were 96% (active) and 100% (active), respectively. The inhibition in experiment [2] was 9%; in experiment [3] it was -7%. The outcome in experiment [5], in experiment [6], in experiment [7] and in experiment [8] was inactive.
On to `COc1ccc2nccc([C@@H](O)CN3CCC(NCCOc4ccncc4)CC3)c2c1`, for which the growth inhibition in experiment [1] was -1%; in experiment [4] it was 100% (active). Also, the inhibition was 11% in experiment [2] and 1% in experiment [3]. The outcome in experiment [5], in experiment [6], in experiment [7] and in experiment [8] was inactive.

The record behind these values is PubChem BioAssay.
